Here are results for 40 compounds from ChEMBL document CHEMBL3988442, “University of Dundee, Small-Polar-MMV Screening Library” (2021).

One test has as its target T1, Aspartate--tRNA(Asp/Asn) ligase (Mycobacterium tuberculosis (strain ATCC 25618 / H37Rv)) (UniProt P9WFW3). Also: in the data most compounds retested in dose-response had high values.
T1 sequence (whole entry): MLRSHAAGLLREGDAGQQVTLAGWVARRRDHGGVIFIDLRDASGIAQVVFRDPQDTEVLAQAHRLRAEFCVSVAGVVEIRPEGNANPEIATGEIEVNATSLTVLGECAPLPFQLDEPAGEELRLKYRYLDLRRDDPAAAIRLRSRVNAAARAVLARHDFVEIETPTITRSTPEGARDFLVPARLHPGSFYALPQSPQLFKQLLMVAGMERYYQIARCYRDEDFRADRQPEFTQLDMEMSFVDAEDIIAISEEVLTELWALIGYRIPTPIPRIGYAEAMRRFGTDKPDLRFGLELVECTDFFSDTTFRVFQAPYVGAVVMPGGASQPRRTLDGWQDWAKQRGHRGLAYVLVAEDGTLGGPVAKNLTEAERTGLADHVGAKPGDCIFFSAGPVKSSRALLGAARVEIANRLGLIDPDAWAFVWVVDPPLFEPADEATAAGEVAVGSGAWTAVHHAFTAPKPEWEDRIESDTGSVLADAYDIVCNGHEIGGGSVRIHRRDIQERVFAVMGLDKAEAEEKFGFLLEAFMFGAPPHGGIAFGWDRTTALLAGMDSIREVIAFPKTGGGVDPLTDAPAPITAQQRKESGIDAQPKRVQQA
In words: Assay for Asp RNA synthetase-1 from Mycobacterium tuberculosis. The settings on record: 30 µM. Also noted: scale not given: direction of the effect not stated beside the values. Format: functional.
On to `CC(Cn1cccn1)NC(=O)Nc1nnc(C2CC2)s1` (stereo not given), for which the Percent Effect was -7.13%.

Regarding `N#Cc1ccnc(N2CCN(Cc3cccc(F)c3)CC2)c1`, the Percent Effect is -3.46%.

Consider `O=C(O)c1ccc(S(=O)(=O)Nc2ccc(Cl)c(F)c2)c(F)c1`, for which the Percent Effect is -0.533%.

Regarding `CCn1ccnc1CN1CCN(CC(=O)NC(=O)NC2CC2)CC1`, the Percent Effect was -2.79%.

Take `O=C(CCN1CCC(C(=O)c2cc(F)ccc2F)CC1)NC1CC1`: the Percent Effect was 1.41%.

With `CN(C)c1nc2c(c(N3CCC(O)CC3)n1)CN(CC1CCNC1)CC2` (stereo not given), the Percent Effect came out at 3.47%.

With `CCSCCNC(=O)C(c1cccc(F)c1)N(C)C` (stereo not given), the Percent Effect was determined as 0.0558%.

Turning to `CC(C)(C)c1ccc(C2(C(=O)NCCCS(C)(=O)=O)CC2)cc1`, the Percent Effect stood at 8.98%.

Regarding `Cn1cc(CN2CCN(Cc3nccn3C)CC2)cn1`, the Percent Effect was -2.81%.

Regarding `Cc1ccc(S(=O)(=O)N2CCOc3ccccc32)cc1C(=O)O`, the Percent Effect is -1.83%.

As to `CC(C(=O)NCCN1CCCCCC1)n1cncn1` (stereo not given), the Percent Effect is -4.21%.

Turning to `Cc1nccn1-c1cccc(C2CCCN(C(=O)c3cc[nH]n3)C2)n1` (stereo not given), the Percent Effect is -0.309%.

Take `Cc1nc(CN2CCC(N(C)Cc3noc(C4CC4)n3)C2)oc1C` (stereo not given): the Percent Effect is 1.48%.

For `CC(C)(C)C(O)CN1CCN(C(=O)c2cccc3ncccc23)CC1` (stereo not given), the Percent Effect came out at 0.278%.

As for `COc1cccc(N2CCN(Cc3ccc(NC(C)=O)cc3)CC2=O)c1`, the Percent Effect was -1.75%.

Turning to `Cn1cc(CN2CCCC3(CCCN3S(C)(=O)=O)C2)cn1` (stereo not given), the Percent Effect amounted to 6.18%.

For `CO[C@H]1CCN(S(=O)(=O)c2cn(C)cn2)[C@H]1Cc1cccnc1`, the Percent Effect is -0.175%.

For `Cc1ccc(C(=O)N2CC[C@@H]3[C@H]2CCC(=O)N3c2ccccc2)o1`, the Percent Effect was -6.1%.

As to `N#Cc1ccccc1CN1CCCCC1Cn1cncn1` (stereo not given), the Percent Effect was 0.359%.

Take `Cc1noc([C@@]23CCO[C@@H]2CCN(C(=O)c2sccc2C)C3)n1`: the Percent Effect is -0.466%.

The target of a further test is Shiga toxin 2 (Escherichia coli O157:H7) (UniProt P09385+P09386). In words: E. coli 0.157:H7 Shiga Toxin SOP - stx2 screening assay. To be noted: 30 µM. Format: functional. Also noted: scale not given: direction of the effect not stated beside the values.
Consider `COc1cccc(CNCCc2cc(F)cc3c2OCOC3)c1`, for which the Percent Effect was -27.3%.

For the compound `COCC1c2nnn(CC3CC3)c2CCN1C(=O)c1cccc(F)c1` (stereo not given), the Percent Effect was 7.97%.

With `CN(C)S(=O)(=O)N1CCCC1CC(=O)c1cccs1` (stereo not given), the Percent Effect was -10.2%.

On to `Cc1ccc(CN2Cc3c(C(=O)N(C)C)nn(C)c3C2)s1`, for which the Percent Effect was -23.6%.

With `O=C1CCCc2nccc(-c3ccccc3)c21`, the Percent Effect was -14.1%.

With `CC(C)N1CCC(N2CCN(C3CCC3)CC2CCO)CC1` (stereo not given), the Percent Effect is -0.0599%.

Turning to `COc1ccccc1C(O)CNC(=O)Nc1ncccc1C` (stereo not given), the Percent Effect is 8.45%.

Consider `Cc1cnn(CCNCc2ccc(F)cc2Cl)c1`, for which the Percent Effect was -22.9%.

`COCCN1CCN(CCS(=O)(=O)C(F)(F)F)CC1C` (stereo not given): the Percent Effect is 96.7%.

`CN(C)CC1CN(Cc2csc(C3CCCC3)n2)CCO1` (stereo not given): the Percent Effect is 14.5%.

For the compound `CCSc1cc(C(=O)NCCC(=O)Nc2ccccn2)ccn1`, the Percent Effect was -56.5%.

As for `NC(=O)c1ccc(S(=O)(=O)NC(=O)COc2ccc3c(c2)CCC3)cc1`, the Percent Effect was 13.5%.

On to `CC(C)CN1CCN(Cc2nc3ccccc3[nH]2)[C@H]2CS(=O)(=O)C[C@H]21`, for which the Percent Effect is -16.9%.

Regarding `CN1CC(=O)N(c2ccccc2)CC12CCN(Cc1cccnc1)C2` (stereo not given), the Percent Effect was -7.54%.

Take `Cc1ccc2c(c1)C1(CC2)CCN(c2nncs2)CC1`: the Percent Effect is 6.27%.

For `CCCn1nc2c(cc1=O)CN(Cc1nc(CCOC)no1)CC2`, the Percent Effect is -17.7%.

For the compound `O=C(CCCc1ccc(F)cc1)N1C[C@@H](CN2CCOCC2)[C@@H](CO)C1`, the Percent Effect was -6.96%.

On to `Cc1nc(CNCC2CN(C)CCO2)cs1` (stereo not given), for which the Percent Effect was -38.1%.

Turning to `COCCN1CCN(Cc2ccc(F)c(C)c2)[C@H]2CS(=O)(=O)C[C@H]21`, the Percent Effect was -5.44%.

With `Cc1ccc([C@@H]2CN(C(=O)c3ccc[nH]3)C[C@H]2NC(=O)C2CC2)cc1`, the Percent Effect amounted to 3.8%.

Regarding `CC(Cn1cccn1)NC(=O)Nc1nnc(C2CC2)s1` (stereo not given), the Percent Effect was found to be 7.79%.

Turning to `N#Cc1ccnc(N2CCN(Cc3cccc(F)c3)CC2)c1`, the Percent Effect was determined as 12.2%.

As to `O=C(O)c1ccc(S(=O)(=O)Nc2ccc(Cl)c(F)c2)c(F)c1`, the Percent Effect was -14.1%.

With `CCn1ccnc1CN1CCN(CC(=O)NC(=O)NC2CC2)CC1`, the Percent Effect worked out at 24.4%.

Turning to `O=C(CCN1CCC(C(=O)c2cc(F)ccc2F)CC1)NC1CC1`, the Percent Effect was -24.2%.

Take `CN(C)c1nc2c(c(N3CCC(O)CC3)n1)CN(CC1CCNC1)CC2` (stereo not given): the Percent Effect was -11.1%.

As for `CCSCCNC(=O)C(c1cccc(F)c1)N(C)C` (stereo not given), the Percent Effect came to 12.8%.

Consider `CC(C)(C)c1ccc(C2(C(=O)NCCCS(C)(=O)=O)CC2)cc1`, for which the Percent Effect was -49.3%.

Take `Cn1cc(CN2CCN(Cc3nccn3C)CC2)cn1`: the Percent Effect is -37.2%.

As to `Cc1ccc(S(=O)(=O)N2CCOc3ccccc32)cc1C(=O)O`, the Percent Effect was -32.8%.

As for `CC(C(=O)NCCN1CCCCCC1)n1cncn1` (stereo not given), the Percent Effect was -27.3%.

`Cc1nccn1-c1cccc(C2CCCN(C(=O)c3cc[nH]n3)C2)n1` (stereo not given): the Percent Effect is -32.7%.

Take `Cc1nc(CN2CCC(N(C)Cc3noc(C4CC4)n3)C2)oc1C` (stereo not given): the Percent Effect is -11%.

On to `CC(C)(C)C(O)CN1CCN(C(=O)c2cccc3ncccc23)CC1` (stereo not given), for which the Percent Effect is -208%.

Take `COc1cccc(N2CCN(Cc3ccc(NC(C)=O)cc3)CC2=O)c1`: the Percent Effect was -2.21%.

As for `Cn1cc(CN2CCCC3(CCCN3S(C)(=O)=O)C2)cn1` (stereo not given), the Percent Effect was -11.1%.

As for `CO[C@H]1CCN(S(=O)(=O)c2cn(C)cn2)[C@H]1Cc1cccnc1`, the Percent Effect was -10.2%.

As to `Cc1ccc(C(=O)N2CC[C@@H]3[C@H]2CCC(=O)N3c2ccccc2)o1`, the Percent Effect is -13%.

Turning to `N#Cc1ccccc1CN1CCCCC1Cn1cncn1` (stereo not given), the Percent Effect was found to be 25%.

For the compound `Cc1noc([C@@]23CCO[C@@H]2CCN(C(=O)c2sccc2C)C3)n1`, the Percent Effect was -3.55%.
